# KKLEB tox = counter-screen for CF NF-kB inhibitors: cytotoxicity. KKLEB CF airway cells viability, ATPlite luminescence, overnight; stronger effect = lower value; cells stimulated with P. aeruginosa culture filtrate. activity change (cytotoxicity), % at 5 µM. 360,000 compounds, 0.36% hits;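 active means corrected activity change at or below -50% at 5 µM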
# HIF-2a inh = HIF-2a inhibition; 786-0 RCC cells HIF-2a reporter, luciferase luminescence, overnight; inhibition, % at 18.8 µM; 360,000 compounds, 0.72% hits; AID 624352;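 active means inhibition of the luminescence signal of 40% or more relative to plate controls, in a single-dose primary screen at 18.75 µM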
# TRAIL sens C8 = caspase-8 TRAIL sensitization; NB7+C8 cells + TRAIL, ATPlite viability luminescence; inhibition (viability loss, TRAIL sensitization), % at 10 µM; 360,000 compounds, 1% hits; AID 624354;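 active means compounds causing at least 50% loss of cell viability in the single-dose screen, relative to plate controls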
# CF NFkB block = cystic fibrosis NF-kB activation inhibition; KKLEB NF-kB-GFP reporter, PAF-induced, GFP fluorescence overnight; inhibition, % at 5 µM; 360,000 compounds, 0.86% hits;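 active means at least 50% inhibition at 5 µM, scaled per plate between neutral and stimulator controls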;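 further: PAF is a Pseudomonas aeruginosa culture filtrate used as stimulus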
# hiPSC survival = hiPSC single-cell survival enhancement; ATPlite luminescence; 100% = ROCK inhibitor wells, 0% = DMSO; survival enhancement, % at 20 µM; 360,000 compounds, 0.044% hits; AID 602274; in the data active means survival enhancement above about 18%;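 further: cells exposed to compounds for 16 hours before the ATP read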
# PPC-1+TRAIL kill = compounds killing PPC-1 cancer cells with TRAIL present (potentiator screen, no TRAIL-free arm). cell killing (% activity), % at 4 µM or 5 µM. PPC-1 cells + TRAIL, ATPLite viability luminescence. 220,000 compounds, 0.41% hits;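 active means cell killing above 50% in the first pass at 4 µM, then a duplicate retest at 5 µM averaging 50% or more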
# Hits are given with their value; i = inactive; nt = no result shown. Most compounds without a hit are left out; they make up all but 2.2% or so of the library.
SMILES,KKLEB tox,HIF-2a inh,TRAIL sens C8,CF NFkB block,hiPSC survival,PPC-1+TRAIL kill
C/C(=N\NS(=O)(=O)c1ccc(C(C)(C)C)cc1)c1ccccc1,i,i,i,i,i,nt
O=C(NCCC1CCCCN1S(=O)(=O)c1ccc(Cl)cc1)C(=O)NCc1ccncc1 (centres undefined),i,i,i,i,i,nt
CC(C)CCSc1nc(N)c(C#N)cc1C#N,i,i,i,51,i,i
COc1ccc(CCNC(=O)C2CCN(S(=O)(=O)c3ccc4nc5c(c(C(=O)O)c4c3)CCCC5)CC2)cc1OC,i,i,i,i,i,nt
Brc1ccc(-c2cn3ccccc3n2)cc1,i,i,47,i,i,i
COc1ccc(-c2cc3cc4c(cc3cn2)OCO4)cc1,i,i,54,i,i,nt
COc1cccc(SCc2noc(C(=O)NCCC(C)C)c2C(=O)NCCC(C)C)c1,i,i,i,i,i,nt
CN(C)CCN1CCN(C(c2cc3ccccc3o2)c2nnnn2C(C)(C)C)CC1 (centres undefined),nt,i,i,nt,i,nt
CCc1cc2c(=O)[nH]c(-c3ccccn3)nc2s1,i,i,53,i,i,60
COc1ccc(C(=O)N/N=C/c2ccccn2)cc1OC,i,i,i,i,i,i
Cc1ccc(C(=O)Nc2ccc(Cl)cn2)cc1,i,i,62,i,i,i
CC(C)(C)OC(=O)NCCCC[C@H](NC(=O)c1[nH]cnc1C(=O)Nc1ccccc1)C(=O)OC(C)(C)C,i,i,59,i,i,i
O=C(N/N=C/c1cccs1)c1ccc2c(c1)OCO2,i,i,76,i,i,59
COc1cc(N/N=C/c2ccccc2O)ncn1,i,i,i,i,i,i
O=C(Nc1ncc(Cc2ccccc2)s1)c1cccs1,i,i,51,i,i,i
CN(C)CCNC(=O)/C(=C/c1ccc(-c2cccc([N+](=O)[O-])c2)o1)NC(=O)c1ccccc1,i,i,i,i,i,i
O=C(NC1=NCCS1)c1sc2ccccc2c1Cl,i,i,i,i,i,i
COc1ccccc1/C=C/C(=O)NCC(=O)N=Nc1c(O)[nH]c2ccccc12,i,i,i,i,i,nt
CC(C)(C)c1ccc(S(=O)(=O)/N=C2\C=C(NS(=O)(=O)c3ccccc3)C(=O)c3ccccc32)cc1,i,i,i,82,i,nt
CN1C/C(=C/c2ccsc2)C(=O)/C(=C/c2ccsc2)C1,i,47,i,i,i,i
COc1ccc(-c2cc3cc(OC)c(OC)cc3c(C)n2)cc1C,i,i,i,i,i,i
O=C(O)c1cc2c(cc1NC(=O)C1CCCC1)OCCO2,i,i,i,i,i,nt
CC(C)c1ccccc1NC(=O)C1CCCN(C(=O)c2ccc(Cl)cc2)C1 (centres undefined),i,i,i,i,i,nt
Cc1ccc(C(=O)N/N=C\c2ccc[nH]2)cc1[N+](=O)[O-],i,i,86,i,i,i
COc1cccc(COC(=O)C2CC(=O)N(Cc3ccccc3)C2)c1OC (centres undefined),i,i,i,i,i,nt
SMILES,KKLEB tox,HIF-2a inh,TRAIL sens C8,CF NFkB block,hiPSC survival,PPC-1+TRAIL kill
COc1ccccc1C(=O)NCCC(=O)Nc1ncccc1O,i,i,i,i,i,nt
CN(C)/C=C(\C=N\OCc1ccc(Cl)cc1Cl)C(=O)Nc1ccc(Cl)c(Cl)c1,-60,i,i,56,i,i
Cc1ccc(S(=O)(=O)N(C(=O)c2ccncc2)c2ccc(OC(=O)c3ccncc3)cc2)c(C)c1,-50,i,i,72,i,i
COc1ccccc1C(=O)NNC(=S)NC(=O)c1sc2ccccc2c1Cl,-56,i,i,i,i,i
C#CCSc1nnc(-c2ccc(OC)cc2)o1,i,i,92,i,i,i
N#C/C(=C\C=C\c1ccccc1[N+](=O)[O-])c1nc(-c2ccc3c(c2)OCO3)cs1,-54.5,i,i,i,i,i
CN(Cc1cc(=O)[nH]c2ccccc12)C(=O)c1ccccc1,i,i,i,i,i,i
CC(C)(C)NC(=O)CN(CCN1CCOCC1)C(=O)CNS(=O)(=O)c1ccccc1,i,i,i,i,i,nt
Cc1ccc(-c2nnc(-c3cccc4ccccc34)o2)cc1,i,i,53,i,i,nt
Cc1ccccc1-c1cc(C(=O)Nc2sc(C(=O)OC(C)C)c(C)c2C#N)c2ccccc2n1,-54.3,i,i,56.2,i,i
Cc1c(C)c2ccc(OCC(=O)Nc3ccccn3)c(C)c2oc1=O,-90,78,93,i,i,nt
COc1cccc(NC(=O)NC2(C(=O)N3CCN(C)CC3)CCCCC2)c1,i,i,i,i,i,nt
COc1ccc(OC)c(-c2cc(C(=O)Nc3sc4c(c3C#N)CCC(C)C4)c3ccccc3n2)c1 (centres undefined),-51.5,i,i,i,i,i
CCOc1ccccc1NS(=O)(=O)c1ccc(-c2cnc(C3CC3)o2)cc1,i,i,i,i,i,nt
Cc1ccc(NC(=O)c2ccc3nsnc3c2)c(Cl)c1,i,i,58.2,i,i,nt
O=C(CNC(=O)c1ccccc1F)N/N=C/c1cc(Br)ccc1OC(=O)/C=C/c1ccco1,i,i,53,i,i,i
COC(=O)[C@]12CCCCC=C1N(Cc1cccc3ccccc13)C(=O)[C@H](CC(=O)NCc1ccc(OC)c(OC)c1)C2,nt,i,63.3,nt,i,nt
O=C1c2ccccc2C(=O)c2c(NCc3cccnc3)cccc21,i,i,i,i,i,i
Cc1ccc(NC(=O)Nn2cnnc2)cc1Cl,i,i,i,i,i,nt
COc1ccc(/C=C2/SC(=O)N(CCC(=O)Nc3ccccc3C(=O)O)C2=S)cc1,i,57,i,i,i,nt
Cc1cccc([N+](=O)[O-])c1NC(=O)COC(=O)c1nc2nccc(C)n2n1,i,i,i,i,i,nt
O=C(NC1=NCCS1)c1cc(-c2ccc(-c3ccccc3)cc2)nc2ccccc12,i,i,65.1,i,i,i
CCOc1ccc(-c2ccc(/C=C3/C(=N)N4C=CSC4=NC3=O)o2)c([N+](=O)[O-])c1,i,i,i,i,i,i
CCOc1ccc(NC(=O)c2ccccc2OCC(=O)c2ccc(C)cc2)cc1,-53.0,i,i,i,i,i
COc1ccc(-n2nc(C(=O)NCC(=O)N3CCN(c4ccccc4F)CC3)c3ccccc3c2=O)cc1,i,i,72,i,i,nt
O=C1[C@H](Cc2ccccc2)NCC=CC[C@H](c2ccco2)N1Cc1ccccc1,i,i,i,i,i,nt
CC(=O)Nc1ccc(S(=O)(=O)N2CCN(C(=O)c3ncoc3-c3ccccc3C)CC2)cc1,i,i,i,i,i,nt
[O-][n+]1c2ccccc2cc2ccccc21,i,i,i,i,i,nt
CCn1c2ccccc2c2nc3cc(C(=O)O)ccc3nc21,-63,i,i,i,i,i
COC(=O)c1sc(NC(=O)c2cc(-c3ccccc3)nc3ccccc23)c(C#N)c1C,i,i,52.2,i,i,i

# Screening results from PubChem.
